# Experimental data from the supplement of paper PMC12282887.
# ± gives the standard deviation of the averaged measurements.
# Key:
# Experiment in all cases: promoter activity interaction Z-score (Lux/OD deviation from empty-vector control); higher = stronger promoter induction by the compound
# [1] = test system: E. coli BW25113 micFp lux reporter; conditions: 159.6 µg/ml
# Summary of the method: (§1)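 E. coli BW25113 luxCDABE reporter strains grew at 37°C in 40 µl LB Lennox in 384-well plates, with OD600 and luminescence read every 30 min for 12 h. After integration over 0–8 h for wild type or 1–9 h for deletion strains, wells under 10% of the median growth value were removed. Each score is the Z-transformed residual of growth-normalised luminescence fitted against a control.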
# [2] = test system: E. coli BW25113 ompFp lux reporter
# Summary of the method: as §1
# [3] = test system: E. coli BW25113 robp lux reporter
# Summary of the method: as §1
# [4] = test system: E. coli BW25113 soxSp lux reporter
# Summary of the method: as §1
# [5] = test system: E. coli BW25113 tolCp lux reporter
# Summary of the method: as §1
# [6] = 20 µg/ml, genetic background: wild type
# [7] = 20 µg/ml, genetic background: ΔmarA
# [8] = 20 µg/ml, genetic background: Δrob
# [9] = 20 µg/ml, genetic background: ΔsoxS
# [10] = 39.9 µg/ml, genetic background: wild type
# [11] = 39.9 µg/ml, genetic background: ΔmarA
# [12] = 39.9 µg/ml, genetic background: Δrob
# [13] = 39.9 µg/ml, genetic background: ΔsoxS
# [14] = 79.8 µg/ml, genetic background: wild type
# [15] = 79.8 µg/ml, genetic background: ΔmarA
# [16] = 79.8 µg/ml, genetic background: Δrob
# [17] = 79.8 µg/ml, genetic background: ΔsoxS
# [18] = 159.6 µg/ml, genetic background: wild type
# [19] = 159.6 µg/ml, genetic background: ΔmarA
# [20] = 159.6 µg/ml, genetic background: Δrob
# [21] = 159.6 µg/ml, genetic background: ΔsoxS
smiles,measurement,setting,value
NC[C@H](O)c1ccc(O)c(O)c1 [Noradrenalin],promoter activity interaction Z-score,[1]; genetic background: Δrob,-0.105 ± 0.047
same,promoter activity interaction Z-score,[1]; genetic background: ΔsoxS,-0.0781 ± 0.094
same,promoter activity interaction Z-score,[2]; [6],0.507 ± 0.061
same,promoter activity interaction Z-score,[2]; [7],0.708 ± 0.42
same,promoter activity interaction Z-score,[2]; [8],0.59 ± 0.074
same,promoter activity interaction Z-score,[2]; [9],0.138 ± 0.1
same,promoter activity interaction Z-score,[2]; [10],0.854 ± 0.025
same,promoter activity interaction Z-score,[2]; [11],0.48 ± 0.12
same,promoter activity interaction Z-score,[2]; [12],0.602 ± 0.42
same,promoter activity interaction Z-score,[2]; [13],0.403 ± 0.22
same,promoter activity interaction Z-score,[2]; [14],0.895 ± 0.33
same,promoter activity interaction Z-score,[2]; [15],0.0373 ± 0.12
same,promoter activity interaction Z-score,[2]; [16],0.307 ± 0.14
same,promoter activity interaction Z-score,[2]; [17],0.13 ± 0.09
same,promoter activity interaction Z-score,[2]; [18],1.01 ± 0.25
same,promoter activity interaction Z-score,[2]; [19],0.851 ± 0.14
same,promoter activity interaction Z-score,[2]; [20],0.476 ± 1.1
same,promoter activity interaction Z-score,[2]; [21],1.13 ± 0.2
same,promoter activity interaction Z-score,[3]; [6],0.547 ± 0.64
same,promoter activity interaction Z-score,[3]; [7],0.384 ± 0.1
same,promoter activity interaction Z-score,[3]; [8],0.384 ± 0.47
same,promoter activity interaction Z-score,[3]; [9],1.12 ± 0.86
same,promoter activity interaction Z-score,[3]; [10],0.762 ± 0.056
same,promoter activity interaction Z-score,[3]; [11],1.14 ± 0.33
same,promoter activity interaction Z-score,[3]; [12],0.129 ± 0.011
same,promoter activity interaction Z-score,[3]; [13],0.395 ± 0.56
same,promoter activity interaction Z-score,[3]; [14],0.33 ± 0.14
same,promoter activity interaction Z-score,[3]; [15],-0.159 ± 0.14
same,promoter activity interaction Z-score,[3]; [16],-0.0403 ± 0.17
same,promoter activity interaction Z-score,[3]; [17],0.042 ± 0.74
same,promoter activity interaction Z-score,[3]; [18],0.223 ± 0.48
same,promoter activity interaction Z-score,[3]; [19],-0.276 ± 0.24
same,promoter activity interaction Z-score,[3]; [20],-0.36 ± 0.58
same,promoter activity interaction Z-score,[3]; [21],-0.182 ± 0.36
same,promoter activity interaction Z-score,[4]; [6],-0.0849 ± 0.038
same,promoter activity interaction Z-score,[4]; [7],-0.0801 ± 0.073
same,promoter activity interaction Z-score,[4]; [8],-0.113 ± 0.058
same,promoter activity interaction Z-score,[4]; [9],0.0191 ± 0.33
same,promoter activity interaction Z-score,[4]; [10],0.0167 ± 0.12
same,promoter activity interaction Z-score,[4]; [11],-0.0796 ± 0.033
same,promoter activity interaction Z-score,[4]; [12],-0.0193 ± 0.2
same,promoter activity interaction Z-score,[4]; [13],0.0258 ± 0.27
same,promoter activity interaction Z-score,[4]; [14],-0.0633 ± 0.035
same,promoter activity interaction Z-score,[4]; [15],-0.258 ± 0.028
same,promoter activity interaction Z-score,[4]; [16],-0.159 ± 0.19
same,promoter activity interaction Z-score,[4]; [17],-0.00763 ± 0.11
same,promoter activity interaction Z-score,[4]; [18],-0.154 ± 0.0074
same,promoter activity interaction Z-score,[4]; [19],-0.357 ± 0.097
same,promoter activity interaction Z-score,[4]; [20],-0.388 ± 0.16
same,promoter activity interaction Z-score,[4]; [21],-0.0342 ± 0.11
same,promoter activity interaction Z-score,[5]; [6],0.0786 ± 0.23
same,promoter activity interaction Z-score,[5]; [7],0.206 ± 1.2
same,promoter activity interaction Z-score,[5]; [8],-0.339 ± 0.25
same,promoter activity interaction Z-score,[5]; [9],-0.485 ± 0.31
same,promoter activity interaction Z-score,[5]; [10],-0.478 ± 0.28
same,promoter activity interaction Z-score,[5]; [11],0.198 ± 0.13
same,promoter activity interaction Z-score,[5]; [12],-0.000984 ± 1.4
same,promoter activity interaction Z-score,[5]; [13],-0.431 ± 0.54
same,promoter activity interaction Z-score,[5]; [14],0.0142 ± 0.56
same,promoter activity interaction Z-score,[5]; [15],-0.267 ± 0.49
same,promoter activity interaction Z-score,[5]; [16],0.254 ± 0.35
same,promoter activity interaction Z-score,[5]; [17],-0.273 ± 0.31
same,promoter activity interaction Z-score,[5]; [18],-0.957 ± 1.4
same,promoter activity interaction Z-score,[5]; [19],-0.659 ± 0.07
same,promoter activity interaction Z-score,[5]; [20],-0.565 ± 0.4
same,promoter activity interaction Z-score,[5]; [21],-0.633 ± 0.011
